In all, about 69,000 compounds went through this assay and about 8,600 (12%) showed an effect of 50% or more. What follows is part of a selection rich in strong results, with near analogues and random picks from the rest.
Tested on: Plasmodium berghei
Experiment: Screen against P. berghei liver stage (PbLuc), transformed with Luciferase, at 10uM
Assay type: functional, HepG2
Details: tested at 10 uM

Going from `CS(=O)(=O)N1C[C@H]2CCCN(Cc3ccsc3)[C@H]2C1` to `COc1cccc(COCC(=O)N2CCN(S(C)(=O)=O)CC2)c1`, the INHIBITION rises from 21.6% to 28.74%.

Going from `COc1cc(N2CCC3(CC2)CC(N2CCN(C)CC2)CO3)ncn1` (centres undefined) to `CN1CCN(c2nccc(-c3cncnc3C3CCCCC3)n2)CC1`, the INHIBITION falls from 26% to 23.4%.

First: Cc1cccc(C(=O)N2C[C@@H]3CC[C@H](Oc4cccc(F)c4)[C@@H]3C2)n1
Second: NC(=O)[C@H]1CCCN(c2nccc(-c3c[nH]nc3-c3cccnc3)n2)C1
The INHIBITION of the first is lower: 25.6% for the first, 54.5% for the second.

Compared with `COCCN1CCC2(CCCN(C(=O)c3cncn3C)C2)CC1`, `Cc1ccc(CN2CCC3(CC2)CCN(C(=O)c2cccn2C)C3)cc1` is lower in INHIBITION: 49.7% for the first, 6.27% for the second.

First: CNC(=O)CC1CC2(CCN(CC3CC3)CC2)Oc2ccccc21 (centres undefined)
Second: CN(C)C(=O)CN1CCC2(C1)CN(CC1CCOC1)C2 (centres undefined)
The INHIBITION of the first is higher: 44.5% for the first, 8.31% for the second.

First: Cc1nc2sccn2c1CN(CCCN(C)C)Cc1ccccn1
Second: CC(Cn1ccnc1)NC(=O)NCc1ccccn1 (centres undefined)
The INHIBITION of the first is lower: -12.5% for the first, 15.34% for the second.

Going from `CN(CC1CCN(CCO)CC1)CC(O)c1ccc(F)cc1` (centres undefined) to `CN(CC1CCN(CCO)CC1)CC(O)c1ccc(F)c(F)c1` (centres undefined), the INHIBITION rises from 34.1% to 49.9%.

First: CN(CC1CCN(CCO)CC1)CC(O)c1ccc(F)cc1F (centres undefined)
Second: CNc1cccc(C2CCN(C(C)=O)CC2)n1
The INHIBITION of the first is higher: 59.1% for the first, -9.51% for the second.

Going from `Cc1cc(C)n(Cc2ccc(-c3noc(C(=O)NC[C@@H](C)O)n3)cc2)n1` to `CCOC(=O)C1CCN(c2nccc(-n3nc(C)cc3C)n2)CC1`, the INHIBITION falls from -4.28% to -79.8%.

Compared with `CN1CCCN(c2nccc(-c3cncnc3C3CCCCC3)n2)CC1`, `CN1CCCN(c2nccc(-c3c[nH]nc3C3CCCCC3)n2)CC1` is higher in INHIBITION: 50.1% for the first, 68.9% for the second.

Going from `NC(=O)C1CCN(c2nccc(-c3c[nH]nc3C3CCCCC3)n2)CC1` to `c1cc(-c2c[nH]nc2C2CCCCC2)nc(N2CCCCCC2)n1`, the INHIBITION rises from 57.5% to 90.1%.

First: Cc1ncc(-c2ccnc(N3CC[C@H](O)C3)n2)c(-c2cccnc2)n1
Second: Cc1ncc(-c2ccnc(N3CCN(C)CC3)n2)c(-c2cccnc2)n1
The INHIBITION of the first is lower: -13.7% for the first, 21.9% for the second.

First: NC(=O)[C@H]1CCCN(c2nccc(-c3ccncc3)n2)C1
Second: Cc1csc2ncc(-c3ccnc(N4CCC[C@H](C(N)=O)C4)n3)c(=O)n12
The INHIBITION of the first is lower: 10% for the first, 64.9% for the second.

First: Cc1ccnc(N2CCC(C(N)=O)CC2)n1
Second: Cc1ccnc(OCC(=O)N2CCC(C(N)=O)CC2)n1
The INHIBITION of the first is higher: 63.4% for the first, 26.4% for the second.

First: NC(=O)C1CCN(c2ncc(-c3cnccn3)c([C@H]3CCCO3)n2)CC1
Second: NC(=O)C1CCN(c2nc3nccc(-c4ccccn4)c3c(=O)[nH]2)CC1
The INHIBITION of the first is lower: -0.902% for the first, 2.37% for the second.

Compared with `CN1CCCN(c2nccc(-c3c[nH]c4ccc(Br)cc34)n2)CC1`, `CN1CCCN(c2nccc(-c3c[nH]nc3-c3ccncc3)n2)CC1` is higher in INHIBITION: 41.2% for the first, 42.6% for the second.

Compared with `CSc1ncccc1C(=O)N1C[C@@H]2CC[C@H]1CN(c1ncccn1)C2`, `CN1CCCN(c2nccc(-c3cc(C(=O)O)ccn3)n2)CC1` is higher in INHIBITION: 15.1% for the first, 41.4% for the second.

Going from `COCCCNC(=O)c1nnsc1-c1ccccc1` to `COCCOC(=O)N1CCN2C[C@@H](CO)[C@H](c3ccccc3)[C@H]2C1`, the INHIBITION falls from -6.42% to -8.8%.

First: COc1ccc(C)cc1CN1CCOC(Cn2nc(C)nc2C)C1 (centres undefined)
Second: COCC[C@]1(O)CCN(Cc2nc(C)c(C)s2)C[C@H]1C
The INHIBITION of the first is higher: -10.6% for the first, -47.4% for the second.

Going from `CCc1cc(-c2cc[nH]n2)nc(N2CCOCC2)n1` to `c1cc(-c2n[nH]cc2-c2ccnc(N3CCCC3)n2)ccn1`, the INHIBITION rises from 17.5% to 33.7%.

First: CC1CN(CC(=O)Nc2ccncc2)CCN1Cc1nccn1C (centres undefined)
Second: c1cc(-c2n[nH]cc2-c2ccnc(N3CCCCCC3)n2)ccn1
The INHIBITION of the first is lower: 8.9% for the first, 50.1% for the second.

First: CC(C)c1nc(C2CCCN(c3nccc(N4CCCC4)n3)C2)no1 (centres undefined)
Second: c1cc(-c2cn3nccc3nc2C2CCCCC2)nc(N2CCCC2)n1
The INHIBITION of the first is lower: 23.1% for the first, 82.7% for the second.

Compared with `Nc1nccc(-c2c[nH]nc2C2CCCCC2)n1`, `OCCNc1nccc(-c2cn3nccc3nc2C2CCCCC2)n1` is lower in INHIBITION: 41.2% for the first, 39.7% for the second.

First: Cc1csc2ncc(-c3ccnc(N4CCCC4)n3)c(=O)n12
Second: Cc1csc2ncc(-c3ccnc(N4CCCN(C)CC4)n3)c(=O)n12
The INHIBITION of the first is lower: -71.6% for the first, 26.3% for the second.

First: O=S1(=O)NC(c2ccnc(N3CCCCC3)n2)=Nc2ccccc21
Second: Cc1ncc(-c2ccnc(N3CCCCCC3)n2)c(-c2cccnc2)n1
The INHIBITION of the first is higher: 25.8% for the first, 12.7% for the second.

First: CC(=O)N1CCCN(c2nccc(-c3cn(C)nc3C)n2)CC1
Second: c1cncc(-c2nc(C3CC3)ncc2-c2ccnc(N3CCCC3)n2)c1
The INHIBITION of the first is lower: 4.2% for the first, 51.5% for the second.

First: Cc1ccc(Cl)cc1NCc1nc2n(n1)CCCCC2
Second: CC(C)=CCN1CCN(C(=O)c2cc(C)n[nH]2)[C@H]2CS(=O)(=O)C[C@H]21
The INHIBITION of the first is higher: 25.1% for the first, -6.67% for the second.

From ChEMBL document CHEMBL4513216, “Probing the Open Global Health Chemical Diversity Library for Multistage-Active Starting Points for Next-Generation Antimalarials” (ACS Infect Dis, 2020)
